“And” between values parts separate entries of the source, which are not always exact repeats. Equal entries are not always repeated. Screen size: about 390,000 compounds; about 17,000 (4.4%) were called active. Inconclusive results (about 8%) are left out. Calls come from the whole dose curve; as a rule, active = well fitted inhibition curve with a large enough effect; inconclusive = small, poorly fitted or top-dose-only effect; inactive = no such curve, though single readings can be large or run the other way. What follows is part of a selection rich in actives, with near analogues and random picks from the rest. A call without a number means that no potency is given here. The source holds several records for some structures; these can differ, active in one and inactive in another.
Potency is the fitted concentration of half-maximal effect.

The target of the experiment is Lysine-specific demethylase 4A (Homo sapiens) (UniProt O75164). Kind of experiment: qHTS Assay for Inhibitors of JMJD2A-Tudor Domain. Note: nearly all actives have a fitted effect of over 50% in size. The following applies: AlphaScreen JMJD2A-Tudor / H3K4me3 peptide binding; series mostly up to 114 µM. In general terms: In qHTS, concentration-response curves come from the screen itself.
Sequence of Lysine-specific demethylase 4A (Homo sapiens) (O75164 whole entry, looked up, the tested form may be a part): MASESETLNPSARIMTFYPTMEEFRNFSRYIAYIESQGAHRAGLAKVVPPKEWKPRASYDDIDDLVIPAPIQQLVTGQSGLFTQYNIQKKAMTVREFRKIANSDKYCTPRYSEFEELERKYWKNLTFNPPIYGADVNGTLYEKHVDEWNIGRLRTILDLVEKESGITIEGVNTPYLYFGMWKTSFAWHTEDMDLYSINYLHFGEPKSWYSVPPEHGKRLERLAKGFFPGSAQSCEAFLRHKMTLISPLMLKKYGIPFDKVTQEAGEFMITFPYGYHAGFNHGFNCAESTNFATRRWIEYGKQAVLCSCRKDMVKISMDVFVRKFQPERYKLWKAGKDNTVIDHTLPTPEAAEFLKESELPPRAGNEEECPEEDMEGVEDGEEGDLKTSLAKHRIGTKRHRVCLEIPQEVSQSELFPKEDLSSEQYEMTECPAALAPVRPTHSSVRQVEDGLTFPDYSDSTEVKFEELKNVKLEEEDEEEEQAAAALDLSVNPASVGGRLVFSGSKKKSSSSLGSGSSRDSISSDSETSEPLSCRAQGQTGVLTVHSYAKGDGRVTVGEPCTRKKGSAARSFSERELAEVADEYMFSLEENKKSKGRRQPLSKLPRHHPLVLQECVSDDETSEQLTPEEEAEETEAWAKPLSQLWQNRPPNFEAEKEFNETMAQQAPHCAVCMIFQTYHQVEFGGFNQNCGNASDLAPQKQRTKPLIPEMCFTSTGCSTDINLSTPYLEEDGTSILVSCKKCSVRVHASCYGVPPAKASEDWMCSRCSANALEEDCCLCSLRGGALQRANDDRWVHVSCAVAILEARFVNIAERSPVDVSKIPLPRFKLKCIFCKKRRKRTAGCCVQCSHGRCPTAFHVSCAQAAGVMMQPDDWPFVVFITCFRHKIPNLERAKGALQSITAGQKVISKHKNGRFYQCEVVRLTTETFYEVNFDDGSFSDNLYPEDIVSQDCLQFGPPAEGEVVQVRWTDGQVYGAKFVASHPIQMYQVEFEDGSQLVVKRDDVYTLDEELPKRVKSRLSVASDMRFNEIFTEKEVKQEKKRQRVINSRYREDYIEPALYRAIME
Take `COc1ccc(CCNC(=O)c2ccc3c(c2)sc2nc(-c4ccc(C)cc4)cn23)cc1OC`: the Potency result was “inactive”. On the same count and under the same terms, as for `O=C(c1cc(-c2ccc(F)cc2)on1)N1CCN(c2ccc(F)cc2)CC1`, the entry is “inactive and 28.2 µM (active)”; as for `COc1ccc(-c2cc(-c3ccc(F)cc3)nc3c2COc2ccccc2-3)cc1`, “inactive”; as for `CC1CCN(S(=O)(=O)c2ccc3c(c2)N(CC(=O)NCCc2ccccc2)C(=O)CO3)CC1`, “inactive”. The same measure, in the same setting: for `Cc1ccc(/C=N/NC(=O)C2=NNC(c3ccccc3)(c3ccccc3)C2)c(O)c1` the value was “inactive”.

For `COc1ccc2nc(N3CCN(C(=O)c4ccc([N+](=O)[O-])o4)CC3)sc2c1`, the Potency result is “inactive”.

With `O=C1CC(c2nnc(Cc3ccc(Cl)cc3)o2)CN1c1ccccc1` (stereo not drawn), the Potency result is “inactive”. Same read-out and setting: as for `COc1ccc(N2CCN(C(=O)CNC(=O)c3ccc(Br)o3)CC2)cc1`, the entry is “inactive”.

For `COc1ccccc1-n1c(-c2ccc(C)cc2)cn2c3c(=O)n(C)c(=O)n(C)c3nc12`, the Potency entry is “inactive”. On the same count and under the same terms, for `Cc1cccc2c(=O)cc(CSc3ccccc3NC(=O)C(C)C)[nH]c12` the value was “inactive”; for `OCc1ccc(OCCCOc2cccc3cccnc23)cc1`, “inactive”; for `Cc1ccc(SCC(=O)N2CCN(c3ccc(F)cc3)CC2)cc1`, “inactive”. The same measure, in the same setting: for `CCC(C)NCCOCCOc1ccc(Br)cc1C` (stereo not drawn) the value was 28.2 µM (active); for `COc1cc(/C=N/NC(=O)c2ccoc2C)ccc1OCCN1CCCCC1`, “inactive”. On to `CC(=O)c1sc(N2C(=O)c3oc4ccccc4c(=O)c3C2c2ccc(C)cc2)nc1C` (stereo not drawn), for which the Potency entry is “inactive”. On the same count and under the same terms, for `O=C(c1cc2c(s1)CCC2)N1CCN(c2ccccc2)CC1` the value was 20 µM (active); for `CCOc1ccccc1CNC(=O)C1CCCN(S(=O)(=O)c2ccc3c(ccn3C)c2)C1` (stereo not drawn), “inactive”.

On to `CCOc1ccc(-c2cc3nc(C4CCN(C(=O)OC(C)(C)C)CC4)c(C(=O)Nc4ccc(C(=O)OC)cc4)cn3n2)cc1`, for which the Potency result was “inactive”. The same measure, in the same setting: as for `COc1ccc(N(C)C(=O)C2CCN(S(=O)(=O)c3cc(Br)cc4c3N(C(C)=O)CC4)CC2)cc1`, the entry is “inactive”; as for `COc1ccc(OC)c(NC(=O)CN2CCCN(Cc3cc(C)ccc3C)S2(=O)=O)c1`, “inactive”; as for `Cc1ccc(NC2=C(c3ccc(C(F)(F)F)cc3)C(=O)c3ccccc32)cc1F`, “inactive”. Still for that read-out and setting: as for `CCN(c1ccc(NC(=O)COC(=O)CCc2nc3ccccc3n2-c2ccccc2)cc1)C(C)C`, the figure is 11.2 µM (active); as for `COC(=O)C(C)Oc1ccc2c(c1)O/C(=C\c1cccc(Br)c1)C2=O` (stereo not drawn), “inactive”.

`OC(COCc1ccco1)CN1CCN(c2ccccc2)CC1` (stereo not drawn): the Potency is 2.51 µM (active). Regarding `CCN(C(=O)Cn1c(=O)nc(-c2ccccc2)c2cc(Cl)ccc21)c1cccc(C)c1`, the Potency result was “inactive”. As for `Cc1cc(NC(=O)c2ccc(-c3ccc(Cl)cc3)o2)cc(-c2nc3ncccc3o2)c1O`, the Potency entry is “inactive”. Regarding `COc1ccc(OCc2ccc(-c3nc(C#N)c(N4CCN(c5ccccc5)CC4)o3)o2)cc1`, the Potency entry is “inactive”. The same measure, in the same setting: for `Cc1ccccc1CSCCNC(=O)C1CCN(S(=O)(=O)Cc2ccccc2)CC1` the value was “inactive”; for `CC(O)CN(Cc1ccc(Cl)cc1)CC(C)O` (stereo not drawn), 8.91 µM (active); for `COc1ccc(C2Nc3ccccc3C(=O)N2c2ccc(F)cc2)cc1Cn1nnc2ccccc21` (stereo not drawn), “inactive”. Still for that read-out and setting: for `Cc1ccc(Nc2ccc3cc(S(=O)(=O)N4CCCCC4)ccc3n2)cc1F` the value was “inactive”; for `O=C(CC(=O)c1cccnc1)c1ccccc1`, “inactive”. For the compound `COc1ccc2nc(N3C(=O)C(O)=C(C(=O)c4ccco4)C3c3ccco3)sc2c1` (stereo not drawn), the Potency is 0.794 µM (active). On the same count and under the same terms, for `CCOc1ccc(NC(=O)C2CCN(S(=O)(=O)c3cc(-c4noc(C)n4)ccc3C)CC2)cc1` the value was “inactive”; for `CCC(=O)c1ccc(OCC(=O)Nc2ccc(N3CCCCC3)cc2)cc1`, “inactive”; for `COC(=O)c1scc(-c2ccccc2)c1S(=O)(=O)Nc1ccccc1`, “inactive”. On the same count and under the same terms, as for `CCOc1ccc(/C(O)=C2/C(=O)C(=O)N(Cc3cccnc3)C2c2ccc(N(C)C)cc2)c(C)c1` (stereo not drawn), the figure is 56.2 µM (active); as for `C=CCn1c(CCc2ccc(OC(C)C)cc2)n[nH]c1=S`, “inactive”; as for `COc1ccc(CNC(=O)c2cc3c(s2)-c2ccccc2OC3)cc1`, “inactive”.

For the compound `COC(=O)CCSc1nccn1Cc1ccccc1`, the Potency is 35.5 µM (active). Still for that read-out and setting: as for `COc1cc2c(cc1OC)C(COc1ccc(F)cc1)N(C(=O)c1ccccc1F)CC2` (stereo not drawn), the entry is “inactive”; as for `COc1ccc(CNC(=O)CSc2n[nH]c(N)n2)cc1OC`, “inactive”; as for `COc1ccc(CNC(=O)CS(=O)Cc2nc(-c3cccc(C)c3)oc2C)cc1` (stereo not drawn), “inactive”. Consider `Cc1ccc2oc(=O)c3cnn(CC(=O)N4CCN(c5cccc(Cl)c5)CC4)c3c2c1`, for which the Potency result was “inactive”. On to `Cn1c(=O)oc2cc(S(=O)(=O)CCC(=O)NCCc3ccc(Cl)cc3)ccc21`, for which the Potency result is “inactive”.

As for `Cc1cccc(NC(=O)c2cccc(S(=O)(=O)N3CCCC3)c2)n1`, the Potency entry was “inactive”. The same measure, in the same setting: for `COCCNS(=O)(=O)c1cc(-c2nn3c(C)nnc3c3ccccc23)ccc1C` the value was “inactive”; for `Cc1ccc(OCC(=O)Oc2ccccc2[N+](=O)[O-])cc1`, “inactive”; for `COc1cc(NS(=O)(=O)c2ccc3c(c2)OCC(C(=O)N2CCCC2)O3)cc(OC)c1` (stereo not drawn), “inactive”. Same read-out and setting: as for `Cc1ccc(NC(=O)C2CCCN2C(=O)OCc2ccccc2)cc1C` (stereo not drawn), the entry is “inactive”. As for `COc1cccc(CC(=O)OCC(=O)NCc2ccc3c(c2)OCO3)c1`, the Potency entry was “inactive”. On the same count and under the same terms, for `CCc1ccc(NC(=O)N2CCN(C(=O)c3nsc4ccccc34)CC2)cc1` the value was “inactive”; for `CCC(=O)N1CCc2cc(S(=O)(=O)NC(Cc3ccccc3)C(=O)NCc3ccc(C)cc3)ccc21` (stereo not drawn), “inactive”; for `COc1ccc(NC(=O)c2sc3nc(-c4cc5cccc(OC)c5oc4=O)[nH]c(=O)c3c2C)cc1`, “inactive”. Still for that read-out and setting: as for `Cc1ccc(Nc2c(-c3ccc(C)s3)nc3ccccn23)cc1`, the entry is “inactive”; as for `CCN(CC)c1nc(C#N)nc(OC)n1`, “inactive”. The same measure, in the same setting: as for `Cc1cc(C)n(CC(O)COc2ccc(C(C)(C)C)cc2)n1` (stereo not drawn), the figure is 79.4 µM (active); as for `Cn1nnnc1SCCNCc1ccc(Cl)c(Cl)c1`, “inactive”.

For the compound `COC(=O)c1c(C)c(C)nc(N)c1C#N`, the Potency result was “inactive”. The same measure, in the same setting: as for `C[N+]1(CCNC(=O)/C=N/O)CCCCC1`, the figure is 50.1 µM (active); as for `COc1ccc(NS(=O)(=O)c2ccc(Oc3c(C#N)cccc3C#N)cc2)cc1`, “inactive”. Same read-out and setting: for `COc1cccc(-n2c(=S)sc3c(=O)n(-c4ccccc4OC)c(SCC4OCCO4)nc32)c1` the value was “inactive”; for `CC1CCCCN1Cc1c(O)ccc2c(=O)c(-c3cccc(Cl)c3)c(C(F)(F)F)oc12` (stereo not drawn), “inactive”; for `CCc1cc2c(cc3c(=O)n(CC(=O)N4CCN(c5cc(Cl)ccc5C)CC4)ncn32)s1`, “inactive”. Still for that read-out and setting: as for `COc1ccc(-c2nc(C)c(CCNC(=O)c3ccc(C(F)(F)F)cc3)s2)cc1OC`, the entry is “inactive”; as for `O=C(CSc1nc(-c2ccccc2)cs1)Nc1cccc([N+](=O)[O-])c1`, “inactive”; as for `Cc1c(CNC(C)c2ccccc2)c(C(=O)O)c(C)n1Cc1c(F)cccc1Cl` (stereo not drawn), “inactive”. On to `CN1/C(=c2/s/c(=C3/C(=O)N(c4ccccc4)NC3=Nc3ccccc3)n(C)c2=O)C(C)(C)c2ccccc21`, for which the Potency was 28.2 µM (active). Still for that read-out and setting: for `CCOc1ccccc1NC(=O)CCS(=O)(=O)c1cccc2nsnc12` the value was “inactive”.

Consider `Cc1ccc(C)c(NC(=O)C2CC(=O)N(C(C)C)C2)c1` (stereo not drawn), for which the activity change, negative = inhibition is -10.2% [at 57.1 µM] (inactive).

As to `O=C(CSC1=Nc2ccccc2C2=NC(c3ccccc3)C(=O)N12)NCC1CCCO1` (stereo not drawn), the Potency entry was “inactive”. The same measure, in the same setting: as for `CC(=O)c1ccc(NC(=O)c2nc3nc(C)cc(C(F)F)n3n2)cc1`, the entry is “inactive”. `CCc1ccc(S(=O)(=O)c2nnn3c2nc(NCc2ccccc2OC)c2cc(Cl)ccc23)cc1`: the Potency result is “inactive”. For the compound `Oc1c(CN2CCN(c3ccc(F)cc3)CC2)cc(Cl)c2cccnc12`, the Potency was 25.1 µM (active).

For the compound `COc1ccc(CCNS(=O)(=O)c2cc(-c3cc(C)no3)ccc2C)cc1OC`, the Potency result is “inactive”. Same read-out and setting: for `Oc1ccccc1-c1nc2ccc(Cl)cn2c1Nc1ccc2c(c1)OCCO2` the value was “inactive”. The same measure, in the same setting: for `C#CC(C)(CC)NC(=O)Cn1nnc(-c2ccc(OCc3c(F)cccc3Cl)cc2)n1` (stereo not drawn) the value was “inactive”. Still for that read-out and setting: for `COc1ccc(-c2cn3c(n2)sc2cc(C(=O)Nc4ccc(F)cc4)ccc23)cc1` the value was “inactive”; for `CC(C)C[C@H](NC(=O)N1CC(=O)Nc2ccccc21)C(=O)N[C@H](Cc1ccccc1)C(=O)O`, “inactive”; for `CCN1CCN(CCCCOc2ccccc2F)CC1`, 0.794 µM (active). As for `Cc1ccc(NC(=O)C2CCN(S(=O)(=O)c3cc(-c4noc(C)n4)ccc3C)CC2)c(C)c1`, the Potency entry is “inactive”. With `S=C(NCCc1ccccc1)NCc1ccccc1Cl`, the Potency result is “inactive”. Same read-out and setting: as for `CC(CN1CCCCC1)c1ccccc1` (stereo not drawn), the figure is 3.98 µM (active).

On to `Cc1cccc(NC(=O)c2cc3c(C)nn(-c4ccccc4)c3s2)c1`, for which the Potency entry was “inactive”. Same read-out and setting: for `CC(=O)Nc1c(C)nn(-c2ccccc2)c1N1CCC(C(=O)Nc2cc(Cl)ccc2C)CC1` the value was “inactive”.

As for `Cn1c(=O)[nH]c(=O)c2c1nc(N1CCN(CCO)CC1)n2CCSc1nc2ccccc2s1`, the Potency entry was “inactive”. Still for that read-out and setting: as for `COc1cc2nc(SCC(=O)Nc3ccccc3F)n3nc(-c4ccccc4)nc3c2cc1OC`, the entry is “inactive”; as for `CCNC(=S)N(CCc1c(C)[nH]c2ccc(C)cc12)Cc1ccco1`, 63.1 µM (active). Take `COc1cc(CN(C(=O)c2ccccc2Br)c2ccccn2)cc(OC)c1OC`: the Potency entry is “inactive”.

With `Cc1ccc(C(C)C)cc1OCC(=O)Nc1ccccc1N1CCCC1`, the Potency result was “inactive”.

Turning to `Cc1ccc(CNC(=O)CCC(=O)N2Cc3ccccc3Oc3ncccc32)cc1`, the Potency entry is “inactive”. Still for that read-out and setting: as for `Cc1ccc(S(=O)(=O)N2CCCc3cc(NS(=O)(=O)c4cc(C)ccc4C)ccc32)cc1`, the entry is “inactive”; as for `Cc1ccccc1CNC(=O)CCc1cn(Cc2ccccc2C)c2ccccc12`, “inactive”. As for `CCOC(=O)c1ccc(CSc2nnc3cc(C)c4ccccc4n23)cc1`, the Potency result was “inactive”. Consider `COc1ccc(OC)c(Nc2nc(-c3ccc(O)c(O)c3)cs2)c1`, for which the Potency is 10 µM (active). `O=C1CCCCN1CCCC(=O)N1CCCC(Nc2ccc(F)cc2)C1` (stereo not drawn): the Potency entry is “inactive”. Turning to `c1ccc(COc2ccccc2CNCc2cccnc2)cc1`, the Potency result is “inactive”. With `Brc1ccc2c(c1)NC(c1cccnc1)=NC(c1ccccc1)=N2`, the Potency entry is “inactive”.
